# The supplement of paper PMC10037445
# Whole data set: some 2,900 compounds, median “NF-kB SEAP reporter activity, fold change vs agonist alone” near 0.99, cut for the highest 2% near 2.6. The entries come from a sample that favours the highest values as a whole.
# How the values were obtained:
# [1] = tested on: RAW-Dual; assay: NF-kB SEAP reporter activity, fold change vs agonist alone; higher = enhanced NF-kB activity; conditions: cytotoxicity flag (confluency mask): not cytotoxic
# Outline: (§1)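 Library stock was pin-tooled at 50 nL into 384-well plates of RAW-Dual macrophages (50,000 cells/well, DMEM), followed 1 h later by a PRR agonist, and the cells were kept at 37 °C, 5% CO2. Supernatant collected after 20 hours was read for IRF by QuantiLuc luminescence and for NF-κB by QuantiBlue absorbance at 620 nm. Reporter activity is fold change over agonist-alone wells, and a well counted as cytotoxic when its IncuCyte confluency was below 70% of agonist controls in both mask sets.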
# [2] = tested on: RAW-Dual; assay: NF-kB SEAP reporter activity, fold change vs agonist alone; cytotoxicity flag (confluency mask): not cytotoxic; higher = enhanced NF-kB activity
# Outline: as §1
# [3] = library stock concentration (final ~1000-fold dilution): 10 mM water, agonist: Imiquimod (TLR7) […]
# [4] = library stock concentration (final ~1000-fold dilution): 10 mM water, agonist: MPLA (TLR4) […]
# [5] = library stock concentration (final ~1000-fold dilution): 10 mM, agonist: Imiquimod (TLR7) […]
# [6] = library stock concentration (final ~1000-fold dilution): 10 mM, agonist: MPLA (TLR4) […]
# [7] = agonist: ODN 1826 (TLR9) 0.5 ug/mL
# [8] = agonist: Pam2CSK4 (TLR2/6) 0.1 ug/mL
# [9] = agonist: Pam3CSK4 (TLR2/1) 0.1 ug/mL
smiles,measurement,setting,value
CNC1C(O)C(OC2C(NC(=O)C(O)CN)CC(N)C(OC3OC(CN)C(O)C(O)C3O)C2O)OCC1(C)O.O=S(=O)(O)O (centres undefined),NF-kB SEAP reporter activity,[1]; [3],0.944
same,NF-kB SEAP reporter activity,[1]; [4],1.01
COc1ccc(C(NC(=O)c2cnc(-c3cccnn3)nc2O)c2ccc(OC)cc2)cc1,NF-kB SEAP reporter activity,[1]; [5],0.974
same,NF-kB SEAP reporter activity,[1]; [6],1.03
COc1ccc(C(NC(=O)c2cnc(-c3cccnn3)nc2O)c2ccc(OC)cc2)cc1 (library stock concentration (final ~1000-fold dilution): 10 mM),NF-kB SEAP reporter activity,[2]; agonist: LPS (TLR4) 0.1 ug/mL,2.9
same,NF-kB SEAP reporter activity,[2]; [7],0.861
same,NF-kB SEAP reporter activity,[2]; [8],0.898
same,NF-kB SEAP reporter activity,[2]; [9],1.02
O=C(O)c1ccc(Br)c(O)c1,NF-kB SEAP reporter activity,[1]; [6],1.11
O=C(O)c1ccc(Br)c(O)c1 (library stock concentration (final ~1000-fold dilution): 10 mM),NF-kB SEAP reporter activity,[2]; agonist: LPS (TLR4) 0.1 ug/mL,1.11
same,NF-kB SEAP reporter activity,[2]; [7],0.975
same,NF-kB SEAP reporter activity,[2]; [8],1.09
same,NF-kB SEAP reporter activity,[2]; [9],0.729
O=C(/C=C/c1ccc(O)c(O)c1)O[C@@H]1CC(O)(C(=O)O)C[C@@H](OC(=O)/C=C/c2ccc(O)c(O)c2)C1O (some centres undefined),NF-kB SEAP reporter activity,[1]; [5],0.841
same,NF-kB SEAP reporter activity,[1]; [6],1.01
O=C(/C=C/c1ccc(O)c(O)c1)O[C@@H]1CC(O)(C(=O)O)C[C@@H](OC(=O)/C=C/c2ccc(O)c(O)c2)C1O (some centres undefined) (library stock concentration (final ~1000-fold dilution): 10 mM),NF-kB SEAP reporter activity,[2]; agonist: LPS (TLR4) 0.1 ug/mL,1.24
same,NF-kB SEAP reporter activity,[2]; [7],1.04
same,NF-kB SEAP reporter activity,[2]; [8],1.11
same,NF-kB SEAP reporter activity,[2]; [9],1.18
CC(C)NC(=O)C1CCC(n2c(=NC(=O)c3ccc(F)cc3)[nH]c3ccc(CN4CCC(C(C)(C)O)CC4)cc32)CC1 (centres undefined),NF-kB SEAP reporter activity,[1]; [5],1.44
same,NF-kB SEAP reporter activity,[1]; [6],0.822
CC(C)NC(=O)C1CCC(n2c(=NC(=O)c3ccc(F)cc3)[nH]c3ccc(CN4CCC(C(C)(C)O)CC4)cc32)CC1 (centres undefined) (library stock concentration (final ~1000-fold dilution): 10 mM),NF-kB SEAP reporter activity,[2]; agonist: LPS (TLR4) 0.1 ug/mL,1.17
same,NF-kB SEAP reporter activity,[2]; [7],0.713
same,NF-kB SEAP reporter activity,[2]; [8],1.24
same,NF-kB SEAP reporter activity,[2]; [9],2.16
Cc1cc(Nc2nc(NC(C)c3ccc(F)cc3)c(C#N)cc2F)n[nH]1 (centres undefined),NF-kB SEAP reporter activity,[1]; [5],1
same,NF-kB SEAP reporter activity,[1]; [6],0.984
Cc1cc(Nc2nc(NC(C)c3ccc(F)cc3)c(C#N)cc2F)n[nH]1 (centres undefined) (library stock concentration (final ~1000-fold dilution): 10 mM),NF-kB SEAP reporter activity,[2]; agonist: LPS (TLR4) 0.1 ug/mL,1.87
same,NF-kB SEAP reporter activity,[2]; [7],0.965
same,NF-kB SEAP reporter activity,[2]; [8],1.44
same,NF-kB SEAP reporter activity,[2]; [9],0.993
Cc1cc(Nc2cc(Cl)nc(Oc3ccc([N+](=O)[O-])cc3)n2)n[nH]1 (library stock concentration (final ~1000-fold dilution): 10 mM),NF-kB SEAP reporter activity,[2]; agonist: LPS (TLR4) 0.1 ug/mL,3.28
same,NF-kB SEAP reporter activity,[2]; [7],2.32
same,NF-kB SEAP reporter activity,[2]; [8],1.82
same,NF-kB SEAP reporter activity,[2]; [9],2.92
Cc1cc(Nc2cc(Cl)nc(Oc3ccc([N+](=O)[O-])cc3)n2)n[nH]1,NF-kB SEAP reporter activity,[1]; [5],1.24
same,NF-kB SEAP reporter activity,[1]; [6],2.16
O=C(O)[C@H](O)Cc1ccc(O)c(O)c1,NF-kB SEAP reporter activity,[1]; [3],0.919
same,NF-kB SEAP reporter activity,[1]; [4],1.04
O=C(O)[C@H](O)Cc1ccc(O)c(O)c1 (library stock concentration (final ~1000-fold dilution): 10 mM water),NF-kB SEAP reporter activity,[2]; agonist: LPS (TLR4) 0.1 ug/mL,1.19
same,NF-kB SEAP reporter activity,[2]; [7],1.22
same,NF-kB SEAP reporter activity,[2]; [8],1.1
same,NF-kB SEAP reporter activity,[2]; [9],1
COc1nc2ccc(Br)cc2cc1C(c1ccccc1)C(O)(CCN(C)C)c1cccc2ccccc12 (centres undefined) (library stock concentration (final ~1000-fold dilution): 10 mM),NF-kB SEAP reporter activity,[2]; agonist: LPS (TLR4) 0.1 ug/mL,0.761
same,NF-kB SEAP reporter activity,[2]; [7],0.86
same,NF-kB SEAP reporter activity,[2]; [8],0.78
same,NF-kB SEAP reporter activity,[2]; [9],0.531
COc1nc2ccc(Br)cc2cc1C(c1ccccc1)C(O)(CCN(C)C)c1cccc2ccccc12 (centres undefined),NF-kB SEAP reporter activity,[1]; [5],0.771
same,NF-kB SEAP reporter activity,[1]; [6],0.783
